Reference: PubChem BioAssay
Calls of active or inactive are those of the source. The rule behind the calls is not given here.

What follows are compounds tested against Pantothenate synthetase (Mycobacterium tuberculosis (strain ATCC 25618 / H37Rv)) (UniProt P9WIL5) (assay: Coupled enzyme confirmation of inhibitors against recombinant Mtb PanC (AID 375;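 note: 0% = full reaction with vehicle and 100% = no enzyme background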)). Conditions: coupled enzyme assay; at 10 µM, hits give high values.
Sequence of Pantothenate synthetase (Mycobacterium tuberculosis (strain ATCC 25618 / H37Rv)) (P9WIL5 whole entry, looked up): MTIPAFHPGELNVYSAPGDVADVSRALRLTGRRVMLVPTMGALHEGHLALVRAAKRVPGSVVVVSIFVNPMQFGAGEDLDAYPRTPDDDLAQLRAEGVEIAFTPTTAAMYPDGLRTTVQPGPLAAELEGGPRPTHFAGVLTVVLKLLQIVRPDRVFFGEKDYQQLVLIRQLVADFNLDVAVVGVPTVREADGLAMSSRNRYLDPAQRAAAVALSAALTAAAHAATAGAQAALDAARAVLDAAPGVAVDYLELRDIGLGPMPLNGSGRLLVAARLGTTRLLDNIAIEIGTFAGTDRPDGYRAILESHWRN

Row | SMILES | inhibition
1 | c1ccc(-c2nn3c(Cn4nnc5ccccc54)nnc3s2)nc1 | 0% (inactive)
2 | COC(=O)c1ccccc1NC(=O)Cn1ccnc1 | 0% (inactive)
3 | COc1ccc(C(=O)Oc2c(CN3CCOCC3)cc(Cl)c3cccnc23)cc1OC | 0% (inactive)
4 | Cc1cc(N2CCN(c3ccccn3)CC2)n2nc(C)nc2n1 | 1% (inactive)
5 | Cn1c(=O)c2c(nc(CN3CCCCC3)n2CCc2ccccc2)n(C)c1=O | 1% (inactive)
6 | CCSc1nnc(NC(=O)c2ccc(C)o2)s1 | 9% (inactive)
7 | O=C(Nc1ccc2c(c1)OCCO2)C1CCCN(S(=O)(=O)c2cnc[nH]2)C1 (configuration not stated) | 0% (inactive)
8 | O=c1c2ccccc2nnn1CSc1nc2cc(Cl)ccc2c(=O)n1Cc1ccco1 | 7% (inactive)
9 | CCOc1ccccc1NC(=O)C1CCCN(C(=O)NCc2ccccc2)C1 (configuration not stated) | 8% (inactive)
10 | CN(C)c1nc(SCCOC(=O)c2ccccc2)nc(N(C)C)n1 | 6% (inactive)
11 | Cc1ccccc1Nc1cc2ccccc2c(=O)[nH]1 | 2% (inactive)
12 | CCC(Sc1nc2sc(C(=O)OC)c(C)c2c(=O)n1N)C(=O)NCC1CCCO1 (configuration not stated) | 4% (inactive)
13 | O=C(Cn1ccc2ccccc2c1=O)NCCC(=O)NC1CCN(Cc2ccccc2)CC1 | 0% (inactive)
14 | CC(=O)SCC(=O)N=c1sc2cc(F)ccc2n1C | 0% (inactive)
15 | CCOC(=O)c1ccc(N=Cc2nc(-c3ccccc3)oc2OC(C)=O)cc1 | 0% (inactive)
16 | CC(C)N(Cc1nc(-c2ccc(Cl)cc2)no1)C(=O)CN(C)S(=O)(=O)c1ccc(Cl)cc1 | 0% (inactive)
17 | O=C(CCN1CCN(CCO)CC1)Nc1ccc(OCc2ccccc2)cc1 | 6% (inactive)
